Screens from PubChem.
Shown are actives, neighbours in structure and some others; about 8.8% of the full set was active somewhere.
ALDH1A1 block: ALDH1A1 (human) enzyme inhibition. P00352. Purified ALDH1A1, NADH fluorescence, propionaldehyde substrate. Potency, µM (series often up to 75.3 µM), for the others: at the highest dose activity, negative = inhibition, actives largely listed as inhibitors. hit rate 7.3% among 220,000. AID 1030;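 also: plate controls were no enzyme wells and a reference inhibitor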
Target sequence (P00352 whole entry, looked up): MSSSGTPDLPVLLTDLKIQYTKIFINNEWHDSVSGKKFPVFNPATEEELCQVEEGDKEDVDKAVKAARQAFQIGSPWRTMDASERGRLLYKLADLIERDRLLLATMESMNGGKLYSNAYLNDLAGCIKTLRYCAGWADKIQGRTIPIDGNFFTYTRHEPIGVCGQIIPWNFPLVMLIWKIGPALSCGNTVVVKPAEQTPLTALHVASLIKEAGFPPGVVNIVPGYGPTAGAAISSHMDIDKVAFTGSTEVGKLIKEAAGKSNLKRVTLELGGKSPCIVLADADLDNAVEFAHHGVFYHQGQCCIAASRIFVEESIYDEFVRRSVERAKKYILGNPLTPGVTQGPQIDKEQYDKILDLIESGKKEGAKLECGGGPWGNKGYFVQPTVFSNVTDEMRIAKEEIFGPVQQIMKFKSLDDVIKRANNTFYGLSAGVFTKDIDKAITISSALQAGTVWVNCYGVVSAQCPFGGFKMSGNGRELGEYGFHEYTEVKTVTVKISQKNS
Lamin A splicing: modulators of lamin A splicing; HeLa LMNA splicing GFP/RFP minigene ratio, 48 h; Potency, µM (titrated, usually from 46.1 µM), inactives show top-dose ratio change, negative = inhibition, most hits filed as inhibitors; hit rate 0.01% among 200,000; AID 1487; active = well fitted inhibition curve with a large enough effect in the signal ratio, with a control signal flat, not every such curve was filed as active; inconclusive = small, poorly fitted or top-dose-only effect, or effect the other way, or a change in a side signal; the % refers to the signal ratio; also: % is scaled to controls: 0 for no effect and ±100 for the full control effect
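Read-out is the ratio of GFP to DsRed2 object intensity, acquired by 488 nm laser-scanning cytometry on HeLa lamin A-EGFP minigene reporter cells. Compound incubation 48 hrs at 37 °C in Opti-MEM with 2% FBS; DMSO 0.5% final.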
HPGD inh: inhibitors of human 15-hydroxyprostaglandin dehydrogenase (HPGD) | P15428 | purified HPGD, NADH fluorescence kinetic, PGE2 substrate | Potency, µM, for inactives: top-dose activity change, negative = inhibition, usual class: inhibitors | hit rate 4.3% among 150,000 | AID 894; also: % is scaled to controls: 0 for no effect and ±100 for the full control effect
Target sequence (P15428 whole entry, looked up): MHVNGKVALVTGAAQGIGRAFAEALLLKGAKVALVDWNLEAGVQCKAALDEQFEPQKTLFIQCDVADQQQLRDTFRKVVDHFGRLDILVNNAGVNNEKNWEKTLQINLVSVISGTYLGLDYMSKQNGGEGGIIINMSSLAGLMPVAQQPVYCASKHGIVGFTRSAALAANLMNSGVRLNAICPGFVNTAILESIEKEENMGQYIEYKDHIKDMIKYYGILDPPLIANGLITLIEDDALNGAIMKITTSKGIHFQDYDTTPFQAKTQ
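NADH formation kinetics: reaction with 30 uM PGE2 and 1 mM NAD+ (final), 20 nM enzyme, Tris-HCl pH 8 with Tween 20, after 15 min compound preincubation at room temperature. Fluorescence change, last versus first of five reads.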
HTT ATP protect: cytoprotection in Huntington HTT-Q103 PC12 cell model | PC12 HTT-Q103 induced, cytoprotection, ATP luminescence, 40 h | Potency, µM (doses to about 56.4 µM), for the others: cytoprotection (ATP increase), hits mostly activators | hit rate 0.14% among 230,000 | AID 1471; active = well fitted curve in the direction sought with a large enough effect; inconclusive = small, poorly fitted or top-dose-only effect, or another doubt; inactive = no such curve, though single readings can be large; an effect the other way counts as inactive or inconclusive; also: % of control where 0% means no effect; nearly all actives have a fitted effect of over 45% in size
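Compounds were screened for protection of PC12 cells against cell death after tebufenozide induction (100 nM final) of mutant Huntingtin exon 1 (Q103) fused to GFP.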
HTT aggregate: mutant huntingtin aggregation inhibition | PC12 HttQ103-GFP aggregates, Acumen cytometry, 40 h | Potency, µM (series often up to 46.1 µM), inactives show at the highest dose activity change, negative = inhibition, actives largely listed as inhibitors | hit rate 1.1% among 220,000 | AID 1688; active = well fitted curve in the direction sought with a large enough effect; inconclusive = small, poorly fitted or top-dose-only effect, or another doubt; inactive = no such curve, though single readings can be large; an effect the other way counts as inactive or inconclusive; also: % is scaled to controls: 0 for no effect and ±100 for the full control effect; nearly all actives have a fitted effect of over 60% in size
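Compounds (qHTS titration) were added to PC12 cells expressing an ecdysone-driven HTT exon 1 Q103–GFP fusion after induction with 100 nM tebufenozide. Aggregate formation was measured as GFP objects in cell lysates.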
* marks the source's active call; other numbers are inactive results; ? = inconclusive; . = no result given; [ ] = another dose, or the depositor's remark. Unless noted, calls follow the shape of the dose curve; as a rule, active = well fitted inhibition curve with a large enough effect (not every such curve was filed as active); inconclusive = small, poorly fitted or top-dose-only effect, or another doubt; inactive = no such curve, though single readings can be large or run the other way. Potency is read from the fitted curve at half-maximal effect.

SMILES	ALDH1A1 block	Lamin A splicing	HPGD inh	HTT ATP protect	HTT aggregate
COC1=CC(=O)OC12CCCCC2	2%	11%	-10%	-6%	7%
CCN1C(=O)c2cccc3c(NC(=O)c4ccc(S(=O)(=O)N5CCOCC5)cc4)ccc1c23	2µM*	?	-13%	-21%[10 µM]	32%
COc1ccc(-c2cc(C(C)=O)c(C)n2CCC(=O)Nc2ccc(C(F)(F)F)cc2)cc1	.	-11%[46 µM]	.	.	.
O=c1/c(=C/c2ccco2)sc2n1CN(c1ccccc1)CN=2	-17%	-3%	-18%	3%	6%
O=CCCCC=O	-1%	?	-3%	?	6%
C=CCC(C)(O)CCc1ccccc1 (configuration not stated)	0%	.	3%	-43%	.
CCN(Cc1ccncc1)S(=O)(=O)c1ccc(C(C)=O)cc1	7.9µM*	?	-29%	-9%[10 µM]	?
CC(Nc1nc2ncn(Cc3ccccc3)c2c(=O)[nH]1)C(=O)O (configuration not stated)	1%	6%	28µM*	-37%	8%
C=CCOc1ccc(Cl)cc1CNC1CCCC1	-2%	-20%[46 µM]	.	22µM*	-5%
COC(=O)c1cc(N2C(=O)C3C(C2=O)C2(C)C=CC3(C)O2)ccc1Cl (configuration not stated)	0.11µM*	?	2.8µM*	3%[10 µM]	?
COC(=O)CC1=NN(c2nc3ccccc3s2)C(=O)/C1=C/N(C)C	4%	-11%[46 µM]	.	-21%	18%
CCCC(=O)c1c[nH]c(C(=O)N2CCOCC2)c1	?	.	.	-47%	-7%[9.22 µM]
COc1cc2c(cc1OC)[C@H](C)N(CC1C(=O)O[C@@H]3C[C@@]4(C)CCC[C@H](C)[C@@]45OC5[C@H]13)CC2 (some centres not stated)	-3%	.	-2%	8.9µM*	.
C=CCCCCCCCCCCCc1ccco1	?	20%	0.79µM*	.	.
C=C1C(=O)[C@@]23[C@H](O)C[C@@H]4C(C)(C)CC[C@H](O)[C@]4(C)[C@@H]2C[C@H](O)[C@@H]1[C@H]3O	-2%	?	-15%	.	3.2µM*
COc1ccc(NC(=O)/C=C/c2ccco2)cn1	7.1µM*	?	.	-52%	24%
O=C(NCCc1ccccc1)C(=S)N1CCCCC1	10%	20%[46 µM]	.	18%	6%[9.22 µM]
Cc1nnc(N/N=C\c2ccc(-c3ccccc3[N+](=O)[O-])o2)n1N	20µM*	-4%	-17%	2%[10 µM]	6%
Cc1cc2cc(CN(C(=O)C3CC3)C3CCCC3)c3nnnn3c2cc1C	0.2µM*	-5%	-18%	-29%[10 µM]	11%
O=C(c1ccc(C#CC2(O)CCCCC2)cc1)N1CCN(C(c2ccccc2)c2ccccc2)CC1	25µM*	?	-16%	-57%	8%[9.22 µM]
C=CCn1c(SCC(=O)c2ccc(Cl)cc2)nnc1-c1ccc2c(c1)OCO2	?	?	8.9µM*	.	1%
COCCn1nnnc1C(c1cc2cc(C)ccc2[nH]c1=O)N1CCCCCC1 (configuration not stated)	25µM*	4%	-19%	-8%	3%
Cc1ccc(Cn2nnc3c(=O)n(CC(=O)NCc4ccco4)cnc32)cc1	-2%	-27%	?	6%[10 µM]	17%
CC1(C)C(=O)Nc2ccccc2N1C(=O)COC(=O)C1CCCCC1	?	-6%	2%	2%	28%
C/C(=N\NC(=O)c1ccc(CN(C)S(=O)(=O)c2ccc(C)cc2)cc1)c1ccc(OC(F)F)cc1	25µM*	?	.	2%[10 µM]	-8%
SMILES	ALDH1A1 block	Lamin A splicing	HPGD inh	HTT ATP protect	HTT aggregate
CCCc1nc2sc3c(c2c(=O)n1NC(=O)CCC(=O)OC)CCCC3	.	.	.	17%[10 µM]	18%[9.22 µM]
C=CCC(Nc1ccc(OC)cc1)(C(=O)OCC)c1ccccc1 (configuration not stated)	-1%	.	-2%	?	.
COC(=O)C(C)N1C(=O)S/C(=C\c2cc(C)n(-c3ccccn3)c2C)C1=O (configuration not stated)	22µM*	-9%	-26%	-112%	5%
O=C(O)/C(=C/c1ccco1)c1ccccc1	0%	0%[46 µM]	.	.	17%
C=CCn1c(SCc2nc3ccccc3[nH]2)nnc1-c1ccccn1	6.3µM*	8%	-10%	-1%	-9%
COc1cc2c(cc1OC)C1=C(C#N)CN(C3CCCCC3)CN1CC2	?	1%	?	-21%	-18%
COc1cc(C(=S)N2CCC(C)CC2)ccc1O	10µM*	0%	14µM*	-9%	-10%
C=CC(C)(O)CC1[C@@]2(C)CCCC(C)(C)C2CC[C@]1(C)O (some centres not stated)	1%	.	-4%	-34%	.
COc1ccc(C(=O)CN2C(=O)N(c3ccc(C(C)=O)cc3)S(=O)(=O)c3ccccc32)cc1	.	-13%[46 µM]	.	.	.
O=C(O)c1ccc(NC(CSCc2ccc(F)cc2)C(=O)O)c([N+](=O)[O-])c1 (configuration not stated)	22µM*	7%	-3%	9%	2%
COCCNC(=O)CN1C(=O)c2cccnc2Oc2ccc(Cl)cc21	.	23%[46 µM]	.	.	.
Cc1c(NC(=S)N/C(=N/S(=O)(=O)c2ccc(Cl)cc2)c2ccccc2)c(=O)n(-c2ccccc2)n1C	8.9µM*	.	.	15%[10 µM]	20%[9.22 µM]
CCc1ccc(NC(=O)c2ccc(CN3CC(=O)N4CCCCC4C3=O)cc2)cc1 (configuration not stated)	.	-9%[46 µM]	.	.	.
Cc1ccc(C)c(S(=O)(=O)Nc2ccc3scnc3c2)c1	1.8µM*	-22%	-17%	-58%	-22%
O=C(NCc1ccccc1)NC1COc2ccccc2C1 (configuration not stated)	.	3%[46 µM]	.	.	.
CCOc1cc(S(=O)(=O)N2CCCCC2)ccc1Cl	22µM*	9%	-13%	-20%[10 µM]	7%
COc1ccccc1Nc1nc(-c2sc(NC(=O)c3ccccc3)nc2C)cs1	13µM*	5%	?	21%	6%
CCN1CCN(C(=O)CCc2nnc(CCCCc3ccccc3)o2)[C@@H](C)C1=O	8.9µM*	-3%[46 µM]	.	5%[10 µM]	-1%[9.22 µM]
CC(=O)NC(CC(C)C)C(=O)NC(=O)NCc1ccccc1 (configuration not stated)	5µM*	15%	-1%	-6%[10 µM]	10%
CN1/C(=C/C=N/NC(=O)c2ccc([N+](=O)[O-])cc2)C(C)(C)c2ccccc21	-8%	-2%	-18%	.	?
COc1ccc(S(=O)(=O)N(CC(=O)Nc2cccnc2)c2ccccc2OC)cc1	10µM*	6%	2.2µM*	-12%	?
CC[n+]1c(/C=C2\C=C(C)CC(C)(C)C2)sc2ccccc21	?	?	-24%	-18%	?
CCCNC(=O)C1CCN(S(=O)(=O)c2ccc3c(c2)CCCN3C(C)=O)CC1	.	14%[46 µM]	.	.	.
CCN(CC)CCCNC(=O)CN1N=C(c2ccccc2)CCC1=O	.	-1%[46 µM]	.	.	.
Cn1c(SCc2nc3ccccc3[nH]2)nnc1-c1ccccn1	8%	0%	1%	-13%	4%
COC(=O)c1[nH]c2ccc(C)cc2c1NC(=O)CN1CCN(c2ccc(F)cc2)CC1	?	?	?	1.6µM*	-27%
Cc1cc(C(=O)Nc2ccccc2C(=O)O)ccc1NC(=O)COc1cccc([N+](=O)[O-])c1	?	?	.	11%[10 µM]	29%[9.22 µM]
CCC[C@@H]1C[C@@]1(CCC)[C@@H](NP(=O)(c1ccccc1)c1ccccc1)c1ccc(C(=O)OC)cc1	6%	?	-15%	-129%	?
Cc1ccc(CNC(=O)c2ccc3c(=O)n(CC4CCCO4)c(=S)[nH]c3c2)cc1 (configuration not stated)	?	5%	-9%	-38%	17%
COC(=O)c1sccc1NC(=S)N1CCN(c2ccccc2F)CC1	-12%	-11%	-6%	-12%[10 µM]	3%
